The results in this text go back to PubChem BioAssay (Tox21).

SMILES strings stand for the structures. Values without a mark were called inactive. Results filed as inconclusive are left out. Activity calls are given as the source filed them. Unless noted, the call rests on the fitted dose curve.

Experiment [1] is described as follows: Nuclear factor erythroid 2-related factor 2/antioxidant responsive element (Nrf2/ARE) small molecule agonists: qHTS cell viability counter screen in human keratinocytes (AID 1919968; active means well fitted curve in the direction sought with a large enough effect in the repeat runs; an effect the other way counts as inactive or inconclusive; further: nearly all actives have a fitted effect of over 55% in size; further: potency means the concentration at half of the fitted maximal effect). Put shortly:
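After a 5 h attachment period, ARE-reporter keratinocytes were dosed with compounds in DMSO and then cultured 23 h at 37 C. Cell viability came from CellTiter-Fluor signal read after a further 1 h.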
A general note: qHTS replaces the single test concentration by a dilution series.

Experiment [2] can be described thus: Nuclear factor erythroid 2-related factor 2/antioxidant responsive element (Nrf2/ARE) small molecule agonists: luciferase reporter gene qHTS assay in human keratinocytes (AID 1919969). Further: nearly all actives have a fitted effect of over 35% in size. Further: potency means the concentration at half of the fitted maximal effect.
The target of experiment [3] is Gonadotropin-releasing hormone receptor (Homo sapiens) (UniProt P30968). Put plainly: Human gonadotropin-releasing hormone receptor (GnRHR) small molecule agonists, calcium flux assay in GnRHR-HEK293 cells (AID 1920063). Further: nearly all actives have a fitted effect of over 35% in size. Put shortly:
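We seeded human GnRHR-expressing HEK293 cells for 18 hours, loaded them with calcium dye for an hour at 37 C, added test compounds, and recorded fluorescence intensity kinetically for three minutes.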
For orientation: A change in cytosolic calcium serves as a functional read-out for many receptors and channels.

The target of experiment [4] is KiSS-1 receptor (Homo sapiens) (UniProt Q969F8). Put plainly: Human kisspeptin (KISS1R) small molecule agonists, calcium flux assay in KISS1R-HEK293 cells (AID 1920064; active means well fitted curve in the direction sought with a large enough effect in the repeat runs; an effect the other way counts as inactive or inconclusive). In a few lines: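 Kinetic calcium assay, 1 s sampling over 3 min at Ex/Em 480/540, in HEK293 cells engineered with human KISS1R; compounds delivered in DMSO after 1 h dye loading.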
Sequence of KiSS-1 receptor (Homo sapiens) (Q969F8 whole entry, looked up): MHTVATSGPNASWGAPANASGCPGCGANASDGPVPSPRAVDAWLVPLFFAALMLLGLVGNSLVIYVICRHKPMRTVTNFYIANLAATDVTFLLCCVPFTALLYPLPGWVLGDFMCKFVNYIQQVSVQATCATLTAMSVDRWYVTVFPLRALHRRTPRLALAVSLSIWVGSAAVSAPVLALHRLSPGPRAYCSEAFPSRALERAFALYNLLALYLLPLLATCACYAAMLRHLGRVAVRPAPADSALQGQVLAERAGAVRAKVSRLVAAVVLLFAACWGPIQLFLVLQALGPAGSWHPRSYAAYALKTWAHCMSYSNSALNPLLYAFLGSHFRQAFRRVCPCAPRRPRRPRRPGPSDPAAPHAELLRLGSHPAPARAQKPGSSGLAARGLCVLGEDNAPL
A short description of experiment [5]: G protein-coupled receptor (GPCR) small molecule agonists, calcium flux assay: HEK293 wild type cell line counter screen (AID 1920065). In a few lines: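 Calcium-sensitive dye, loaded 1 h at 37 C into cells cultured 18 h, reports compound-evoked calcium release as fluorescence (Ex/Em 480/540), measured over 3 min. Agonist mode; 15-point titrations, triplicate.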

A short description of experiment [6]: p53 small molecule agonists, cell-based qHTS assay with human liver microsomes (AID 1963577). Put shortly: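 p53RE-bla cells, 4,000/well, compound added after 5 h, with human liver microsomes 0.5 mg/mL and NADPH 0.5 mg/mL final; 16 h at 37 C, then LiveBLAzer 2 h RT, fluorescence.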
Experiment [7] in a line: p53 small molecule agonists, cell-based qHTS assay with rat liver microsomes (AID 1963578). In a few lines:
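p53RE-bla cells, 4,000/well, pre-incubated 5 h, then given compounds plus rat liver microsomes (0.5 mg/mL final) and NADPH (0.5 mg/mL final). Incubation 16 h at 37 C; beta-lactamase reporter read by LiveBLAzer fluorescence after 2 h at room temperature.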

The nature of experiment [8]: p53 small molecule agonists, cell-based qHTS assay with rat liver microsomes: qHTS cell viability counter screen (AID 1963580). Further: nearly all actives have a fitted effect of over 45% in size. In a few lines:
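p53RE-bla HCT-116 cells were exposed 16 h at 37 C to compounds with rat liver microsomes (0.5 mg/mL) and NADPH (0.5 mg/mL). Viability was measured in the same wells as ATP content by CellTiter-Glo luminescence.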

Experiment [9] can be described thus: p53 small molecule agonists, cell-based qHTS assay: qHTS cell viability counter screen (AID 1963581). Further: nearly all actives have a fitted effect of over 45% in size. Put shortly: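 Following 5 h attachment, HCT-116 p53RE-bla cells took up compound for 16 h at 37 C; the reporter was read with B/G FRET substrate (2 h RT), and viability then via CellTiter-Glo ATP luminescence.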
Experiment [10] can be described thus: p53 small molecule agonists, cell-based qHTS assay (AID 1963582; active means well fitted activation curve with a large enough effect in the signal ratio in the repeat runs, not every such curve was filed as active; the % refers to the signal ratio). Put shortly:
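In this cell-based concentration-response screen, a p53 response element drives beta-lactamase; cells received DMSO-borne compounds after 5 h culture and were incubated a further 16 h before FRET substrate development.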

Experiment [11] concerns the target Muscarinic acetylcholine receptor M1 (Homo sapiens) (UniProt P11229). Put plainly: Cholinergic receptor muscarinic 1 (CHRM1) small molecule agonists, cell-based qHTS assay (AID 1963589). Further: nearly all actives have a fitted effect of over 35% in size. In a few lines:
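Measures agonist-induced intracellular calcium rise. Stable human CHRM1 CHO line, 1 h dye load at 37 C, compounds from DMSO, kinetic fluorescence read.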

The nature of experiment [12]: cAMP Responsive Elements (CRE) small molecule agonists, cell-based qHTS assay (AID 1963590). Put shortly: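 A CRE-responsive beta-lactamase reporter in HEK 293T cells was used. Treatment ran 3 h at 37 C; detection used LiveBLAzer B/G FRET substrate for 2 h at room temperature.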
Experiment [13] addresses D(2) dopamine receptor (Homo sapiens) (UniProt P14416). Put plainly: Dopamine D2 receptor (DRD2) small molecule agonists, cell-based qHTS assay (AID 1963594). Further: nearly all actives have a fitted effect of over 35% in size. Put shortly:
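HEK293 cells stably expressing human DRD2, pre-treated with PDE inhibitor Ro20-1724 (0.1 mM final) and compound 10 min at room temperature, then stimulated with NKH477 (200nM […]) for 30 min. cAMP read by HTRF (665/620 nm).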

For experiment [14] the target is unchanged. Put plainly: Dopamine D2 receptor (DRD2) small molecule antagonists, cell-based qHTS assay (AID 1963595; active means well fitted inhibition curve with a large enough effect in the signal ratio in the repeat runs, with a control signal flat; the % refers to the signal ratio). In a few lines:
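HTRF cAMP read-out at 665 and 620 nm emission (340 nm excitation). Antagonist mode: compounds were tested against 12 nM quinpirole in DRD2-HEK293 cells, with 200 nM NKH477 raising cAMP and 0.1 mM Ro20-1724 blocking its breakdown.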

Experiment [15] is described as follows: p53 small molecule agonists, cell-based qHTS assay with human liver microsomes: qHTS cell viability counter screen (AID 1963579). Further: nearly all actives have a fitted effect of over 45% in size. Put shortly: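 p53RE-bla cells, 4,000/well, dosed 5 hours after plating, with human liver microsomes (0.5 mg/mL final) plus NADPH (0.5 mg/mL final), 16 hours at 37 C. Viability read as CellTiter-Glo luminescence after 30 min at room temperature.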

Experiment [16] can be described thus: cAMP Responsive Elements (CRE) small molecule antagonists, cell-based qHTS assay (AID 1963591; active means well fitted inhibition curve with a large enough effect in the signal ratio in the repeat runs, not every such curve was filed as active; the % refers to the signal ratio). In a few lines:
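HEK293T cells carrying a CRE-driven beta-lactamase reporter receive compound and NKH477 (0.25 uM final) for 3 h. Fluorescence from LiveBLAzer B/G FRET substrate is read after 2 h at room temperature.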

The target in experiment [17] is 5-hydroxytryptamine receptor 2A (Homo sapiens) (UniProt P28223). Put plainly: 5-hydroxytryptamine receptor 2A (HTR2A) small molecule antagonists, cell-based qHTS assay (AID 1963586). Further: nearly all actives have a fitted effect of over 45% in size. In a few lines:
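Antagonist-mode intracellular calcium assay: DOI (4 nM) added after 5 min compound pre-incubation at room temperature to dye-loaded HTR2A-CHO cells. Fluorescence followed for 3 min, sampled every second.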

Experiment [18] has the same target. Put plainly: 5-hydroxytryptamine receptor 2A (HTR2A) small molecule agonists, cell-based qHTS assay (AID 1963587). Further: nearly all actives have a fitted effect of over 30% in size. Put shortly:
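CHO cells stably expressing human HTR2A, plated 18 h, loaded with calcium dye 1 h at 37 C. Agonist mode: compounds added and intracellular calcium fluorescence recorded kinetically for 2 min at 1 sec intervals.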

In experiment [19] the target is Muscarinic acetylcholine receptor M1 (Homo sapiens) (UniProt P11229). Put plainly: Cholinergic receptor muscarinic 1 (CHRM1) small molecule antagonists, cell-based qHTS assay (AID 1963588). Further: nearly all actives have a fitted effect of over 40% in size. Put shortly:
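CHRM1-CHO calcium-flux assay, antagonist mode. Cells were seeded 18 h, dye-loaded 1 h at 37 C and given compound for 5 min at RT, then acetylcholine was added at 50nM. FDSS fluorescence was read 3 min; 15 concentrations, three runs.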

The target in experiment [20] is Beta-2 adrenergic receptor (Homo sapiens) (UniProt P07550). Put plainly: Adrenergic beta2 receptor (ADRB2) small molecule antagonists, cell-based qHTS assay (AID 1963592). Further: series mostly up to about 92 µM; nearly all actives have a fitted effect of over 50% in size. In a few lines:
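Cells (CHO, stable ADRB2 overexpression) incubated 18-20hr at 37C; compounds added from DMSO; agonist mix (1nM isoproterenol, 100uM IBMX, 25uM Ro-20-1724) added; 0.5hr RT; d2-cAMP and anti-cAMP-cryptate added; 1hr RT; 665/615 nm read.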
On the % scale 0 is the no-effect control and ±100 the full control effect.

Sequence of Beta-2 adrenergic receptor (Homo sapiens) (P07550 whole entry, looked up): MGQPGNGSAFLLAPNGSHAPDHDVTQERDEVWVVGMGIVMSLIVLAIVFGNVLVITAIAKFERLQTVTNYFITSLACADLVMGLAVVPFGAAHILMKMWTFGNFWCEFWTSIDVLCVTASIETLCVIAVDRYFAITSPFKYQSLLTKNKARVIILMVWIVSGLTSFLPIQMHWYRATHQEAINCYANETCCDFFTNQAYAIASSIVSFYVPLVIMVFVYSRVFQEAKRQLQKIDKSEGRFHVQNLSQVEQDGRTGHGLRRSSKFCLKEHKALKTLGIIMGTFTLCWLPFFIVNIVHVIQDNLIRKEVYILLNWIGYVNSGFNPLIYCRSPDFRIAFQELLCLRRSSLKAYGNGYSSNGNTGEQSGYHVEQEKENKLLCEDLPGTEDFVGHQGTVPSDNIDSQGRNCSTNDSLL
Sequence of D(2) dopamine receptor (Homo sapiens) (P14416 whole entry, looked up): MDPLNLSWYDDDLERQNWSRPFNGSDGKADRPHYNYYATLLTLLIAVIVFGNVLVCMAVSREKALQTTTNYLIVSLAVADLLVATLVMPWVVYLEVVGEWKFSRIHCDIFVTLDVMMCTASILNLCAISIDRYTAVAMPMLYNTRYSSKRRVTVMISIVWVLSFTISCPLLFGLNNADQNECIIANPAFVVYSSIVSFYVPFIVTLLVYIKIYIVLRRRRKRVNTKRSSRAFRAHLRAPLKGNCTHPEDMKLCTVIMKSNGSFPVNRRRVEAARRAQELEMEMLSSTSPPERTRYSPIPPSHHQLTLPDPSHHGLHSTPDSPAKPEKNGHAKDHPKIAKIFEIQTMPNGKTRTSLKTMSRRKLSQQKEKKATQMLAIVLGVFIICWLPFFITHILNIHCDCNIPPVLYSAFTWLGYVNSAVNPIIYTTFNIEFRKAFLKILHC
Sequence of Gonadotropin-releasing hormone receptor (Homo sapiens) (P30968 whole entry, looked up): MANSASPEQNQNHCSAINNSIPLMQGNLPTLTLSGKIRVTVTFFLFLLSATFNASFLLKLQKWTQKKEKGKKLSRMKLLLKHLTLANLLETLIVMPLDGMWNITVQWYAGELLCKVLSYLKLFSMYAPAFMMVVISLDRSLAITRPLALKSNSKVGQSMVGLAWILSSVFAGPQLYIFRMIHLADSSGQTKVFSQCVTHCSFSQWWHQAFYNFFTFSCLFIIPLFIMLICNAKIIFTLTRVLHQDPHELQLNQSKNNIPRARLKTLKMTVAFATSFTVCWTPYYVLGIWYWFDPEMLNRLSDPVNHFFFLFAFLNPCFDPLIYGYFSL
Sequence of 5-hydroxytryptamine receptor 2A (Homo sapiens) (P28223 whole entry, looked up): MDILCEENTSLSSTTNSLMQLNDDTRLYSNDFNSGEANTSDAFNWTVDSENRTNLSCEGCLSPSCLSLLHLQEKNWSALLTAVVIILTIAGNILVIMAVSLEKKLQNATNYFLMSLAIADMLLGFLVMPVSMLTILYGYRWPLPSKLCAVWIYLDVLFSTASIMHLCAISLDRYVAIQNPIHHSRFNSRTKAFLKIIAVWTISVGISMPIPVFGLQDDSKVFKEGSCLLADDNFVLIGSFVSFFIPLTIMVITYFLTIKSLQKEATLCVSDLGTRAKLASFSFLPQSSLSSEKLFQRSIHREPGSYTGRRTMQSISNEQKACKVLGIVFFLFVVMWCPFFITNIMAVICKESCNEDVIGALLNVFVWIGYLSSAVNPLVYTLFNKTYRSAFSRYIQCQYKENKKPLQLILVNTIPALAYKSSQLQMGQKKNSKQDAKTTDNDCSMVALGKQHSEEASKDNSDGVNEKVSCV
Sequence of Muscarinic acetylcholine receptor M1 (Homo sapiens) (P11229 whole entry, looked up): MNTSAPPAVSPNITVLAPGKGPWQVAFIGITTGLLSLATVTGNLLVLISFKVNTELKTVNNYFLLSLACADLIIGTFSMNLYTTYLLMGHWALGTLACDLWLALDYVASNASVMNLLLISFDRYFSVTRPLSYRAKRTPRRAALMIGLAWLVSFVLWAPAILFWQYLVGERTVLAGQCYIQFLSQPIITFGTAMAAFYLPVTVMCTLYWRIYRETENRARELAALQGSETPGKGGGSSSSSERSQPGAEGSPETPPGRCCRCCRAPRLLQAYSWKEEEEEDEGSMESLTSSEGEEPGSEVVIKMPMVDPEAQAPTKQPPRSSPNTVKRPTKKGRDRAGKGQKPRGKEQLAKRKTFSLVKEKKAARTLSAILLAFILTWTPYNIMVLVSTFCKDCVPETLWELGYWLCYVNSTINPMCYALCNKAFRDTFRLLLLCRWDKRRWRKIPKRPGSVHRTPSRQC

`O=C(Cc1ccccc1)OCCc1ccccc1`: the Potency result in experiment [1], in experiment [2], in [3], in experiment [4], in experiment [5] and in [6] was “inactive” each time. The Potency result in [7], in experiment [8], in experiment [9], in [10], in experiment [11] and in experiment [12] was “inactive” throughout. For the same compound, the Potency result in experiment [13] and in experiment [14] was “inactive” each time.
Consider `Clc1cc2c(cc1Cl)Oc1cc(Cl)c(Cl)cc1O2`, for which the activity change, negative = cytotoxicity is 5.41% [at 0.349 µM] in [1], -6.87% [at 0.249 µM] in experiment [15] and 1.19% [at 0.249 µM] in experiment [9]. Also, in experiment [2], the activity, positive = activation is 4.08% [at 0.349 µM]. The activity change in [3] was 1.13% [at 0.217 µM, hits give high values]. In addition, the activation in experiment [4] is -3.37% [at 0.29 µM]; in [5], 0.634% [at 0.217 µM]; in experiment [6], 0.165% [at 0.249 µM]; in experiment [7] it was -1.51% [at 0.249 µM]; in [10] it was 1.03% [at 0.249 µM]; in experiment [12], 0.0128% [at 0.349 µM]. Also, in experiment [13], the activation is 0.882% [at 0.349 µM]. In addition, the activity change, negative = inhibition in experiment [16] was -0.651% [at 0.349 µM]; in experiment [14], -6.33% [at 0.348 µM].
Take `CC(C)(COCC1CO1)COCC1CO1` (configuration not stated): the Potency entry in experiment [1], in experiment [3], in [4], in [5], in [6] and in experiment [7] was “inactive” each time. Further, the Potency result in experiment [15], in experiment [9], in experiment [17], in experiment [18], in [19] and in experiment [11] was “inactive” in each case. Moreover, the Potency entry in [12], in experiment [16], in experiment [13] and in experiment [14] was “inactive” in each case. For the same compound, the Potency in experiment [2] was 68.6 µM (active).
As for `CC(Cc1ccccc1)NCCCCl` (configuration not stated), the Potency entry in experiment [1], in [2], in experiment [3], in experiment [4], in [5] and in experiment [6] was “inactive” in each case. Further, the Potency result in [7], in [15], in experiment [10], in experiment [18], in experiment [19] and in [11] was “inactive” each time. Besides, the Potency result in experiment [12], in [16], in experiment [20], in experiment [13] and in experiment [14] was “inactive” throughout.
For `CCCCCCCCCCCCN=C(N)N`, the activity change, negative = cytotoxicity in [1] is -1.49% [at 3.27 µM]; in experiment [15] it was -3.65% [at 2.33 µM]; in experiment [9] it was 10.9% [at 2.33 µM]. Also, the activity, positive = activation in experiment [2] is -21.7% [at 3.27 µM]. Further, the activity change in [3] was 1.72% [at 2.04 µM, hits give high values]. For the same compound, the activation in experiment [4] is 1.8% [at 2.72 µM]; in [5], 0.159% [at 2.04 µM]; in experiment [6] it was 0.2% [at 2.33 µM]; in [7], 0.708% [at 2.33 µM]; in experiment [10], -3.75% [at 2.33 µM]; in experiment [18] it was -1.31% [at 2.65 µM]. The activation was -0.462% [at 2.72 µM] in experiment [11], -0.694% [at 3.27 µM] in experiment [12] and -4% [at 3.27 µM] in [13]. Moreover, the activity, negative = inhibition in [19] is 8.27% [at 2.17 µM]. The figures for the activity change, negative = inhibition in [16], in experiment [20] and in [14] were 1.77% [at 3.27 µM], -9.86% [at 3.27 µM] and -0.313% [at 3.28 µM], respectively.
As to `Cn1cc(C2=C(c3cn(C4CCN(Cc5ccccn5)CC4)c4ccccc34)C(=O)NC2=O)c2ccccc21`, the Potency in experiment [1] was 4.22 µM (active). For the same compound, the Potency result in experiment [2], in experiment [3], in [4], in [5], in experiment [6] and in [7] was “inactive” in each case. Besides, the Potency result in experiment [15], in experiment [8], in experiment [17], in [19], in experiment [11] and in experiment [20] was “inactive” throughout. Further, the Potency entry in [13] and in experiment [14] was “inactive” in each case.
As for `CSSC`, the Potency result in experiment [1], in [3], in experiment [4], in [5], in experiment [6] and in experiment [7] was “inactive” each time. Besides, the Potency result in experiment [15], in experiment [10], in experiment [17], in experiment [18], in experiment [19] and in experiment [11] was “inactive” in each case. Besides, the Potency entry in experiment [16], in experiment [20], in experiment [13] and in experiment [14] was “inactive” each time. In addition, in [2], the Potency is 31 µM (active).
